Assay results: PubChem BioAssay (EPA / NIEHS)
Values joined by “and” are separate entries in the source; they are usually repeats but may differ in a detail not shown here. Equal values may be shown once. Results filed as inconclusive are left out. A structure can be active in one record and inactive in another. Active and inactive are the calls of the source. How the source made its calls, unless noted: active means hit-call score of the fitted dose curve at least 0.9, where 1 is the maximum; inactive means score below 0.9.

Columns and labels:
[1] = target: Myc proto-oncogene protein (Homo sapiens) (UniProt P01106); test: ATG_Myc_CIS: Attagene CIS-FACTORIAL HepG2 Assay for human Myelocytomatosis (Myc) Proto-Oncogene Transcription Factor (AID 2282990); settings: HepG2, Attagene cis-reporter transcription factor activity; actives raise or lower the signal
Sequence of Myc proto-oncogene protein (Homo sapiens) (P01106 whole entry, looked up, the tested form may be a part): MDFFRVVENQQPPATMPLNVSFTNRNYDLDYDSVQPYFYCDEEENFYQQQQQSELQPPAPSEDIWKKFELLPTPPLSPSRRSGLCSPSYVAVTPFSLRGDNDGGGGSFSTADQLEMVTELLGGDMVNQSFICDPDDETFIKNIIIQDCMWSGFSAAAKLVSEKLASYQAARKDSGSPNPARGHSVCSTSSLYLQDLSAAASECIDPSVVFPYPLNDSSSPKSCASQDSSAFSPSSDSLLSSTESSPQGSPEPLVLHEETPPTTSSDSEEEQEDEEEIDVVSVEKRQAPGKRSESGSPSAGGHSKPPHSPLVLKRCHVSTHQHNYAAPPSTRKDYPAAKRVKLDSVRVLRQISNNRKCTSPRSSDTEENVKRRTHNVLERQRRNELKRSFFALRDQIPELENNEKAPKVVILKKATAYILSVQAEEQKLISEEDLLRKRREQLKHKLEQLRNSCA
In short: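 After 24 h chemical treatment of HepG2 cells carrying multiplexed cis-regulated reporter constructs, reporter transcripts quantified by RT-PCR and capillary electrophoresis of fluorescent fragments. Gain or loss fitted against DMSO baseline.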

[2] = ATG_NF_kB_CIS: Attagene CIS-FACTORIAL HepG2 Assay for human Nuclear Factor Kappa B (NF-kB) (AID 2282991); settings: HepG2 Attagene cis-factorial NF-kB reporter mRNA; actives raise or lower the signal
In short: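 Read-out: reporter transcript levels quantified by RT-PCR plus capillary electrophoresis of 6-FAM-labelled, HpaI-cut fragments. Transfected HepG2 cells, 24 h compound exposure, endogenous NF-kB-driven cis element; gain or loss scored versus DMSO.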

[3] = ATG_NRF2_ARE_CIS: Attagene CIS-FACTORIAL HepG2 Assay for human Nuclear Factor Erythroid 2 Related Factor 2 (NFR2) response to Antioxidant Response Elements (ARE) (AID 2282992); settings: HepG2 Attagene ARE/NRF2 reporter, transcription factor activity; actives raise or lower the signal;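 on AC50: reporter mRNA level measured by RT-PCR and capillary electrophoresis fluorescence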
In short: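 Multiplexed reporter mRNA profiling in HepG2 after a 24 h chemical exposure. Curves fitted in both directions relative to DMSO negative control.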

[4] = ATG_Oct_MLP_CIS: Attagene CIS-FACTORIAL HepG2 Assay for human Octamer-Binding Transcription Factor (Oct) (AID 2282993); settings: HepG2 Attagene cis-factorial Oct reporter, mRNA; actives raise or lower the signal
In short: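 Using HepG2 cells bearing transfected cis-reporter constructs, mRNA induction was read after 24 h by fluorescent RT-PCR and capillary electrophoresis, with DMSO defining baseline for gain- or loss-of-signal fits.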

[5] = target: Cellular tumor antigen p53 (Homo sapiens) (UniProt P04637); test: ATG_p53_CIS: Attagene CIS-FACTORIAL HepG2 Assay for human p53 Transcription Factor (AID 2282994); settings: HepG2 p53 cis-element reporter, Attagene mRNA; actives raise or lower the signal
Sequence of Cellular tumor antigen p53 (Homo sapiens) (P04637 whole entry, looked up): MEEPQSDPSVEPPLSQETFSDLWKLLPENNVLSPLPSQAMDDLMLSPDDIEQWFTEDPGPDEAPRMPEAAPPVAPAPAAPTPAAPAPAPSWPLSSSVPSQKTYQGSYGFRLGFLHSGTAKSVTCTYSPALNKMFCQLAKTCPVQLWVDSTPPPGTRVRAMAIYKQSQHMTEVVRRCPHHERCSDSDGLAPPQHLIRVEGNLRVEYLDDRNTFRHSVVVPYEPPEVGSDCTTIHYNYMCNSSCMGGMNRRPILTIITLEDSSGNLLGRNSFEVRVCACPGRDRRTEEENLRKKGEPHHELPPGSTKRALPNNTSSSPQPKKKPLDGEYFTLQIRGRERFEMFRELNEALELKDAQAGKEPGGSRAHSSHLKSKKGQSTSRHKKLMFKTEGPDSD
In short: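 Multiplexed reporter mRNA assay in human HepG2 liver cells; cis-regulated units report endogenous factor activity. Values come from bidirectional curve fitting against DMSO negative control after 24 h treatment.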

[6] = BSK_3C_TissueFactor: BioMAP Diversity Plus: 3C Assay for Tissue Factor Biomarker Activity (AID 2282997); settings: BioMAP 3C HUVEC, tissue factor biomarker readout; actives raise or lower the signal
In short: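 ELISA read-out of Tissue Factor levels on human umbilical vein endothelium collected 24 h after chemical dosing. Gain or loss of signal was fitted relative to DMSO.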

[7] = BSK_3C_uPAR: BioMAP Diversity Plus: 3C Assay for Urokinase-type plasminogen activator receptor (uPAR) Biomarker Activity (AID 2282998); settings: BioMAP 3C HUVEC, uPAR biomarker ELISA; actives raise or lower the signal
In short: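 In this endothelial cell-based assay, human umbilical vein primary cells were treated with chemicals and harvested at 24 h. uPAR was quantified using ELISA, with gains or losses fitted relative to DMSO controls.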

[8] = BSK_4H_Eotaxin3: BioMAP Diversity Plus: 4H Assay for Eotaxin 3 Biomarker Activity (AID 2283000); settings: primary human endothelial cells (HUVEC); actives raise or lower the signal;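 further: CCL26 protein level quantified by ELISA in parallel with SRB cytotoxicity check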
In short: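 Chemicals were added to human umbilical vein endothelium cultures, and Eotaxin-3 was quantified by ELISA at 24 h. Values were derived by bidirectional fitting with DMSO serving as negative control and activity baseline.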

[9] = target: human Peroxisome Proliferator-activated Receptor delta (PPARd), PPARD (gene 5467) (UniProt Q03181); test: ATG_PPARd_TRANS: Attagene TRANS-FACTORIAL HepG2 Assay for human Peroxisome Proliferator-activated Receptor delta (PPARd) (AID 2283002; active means hit-call score of the fitted dose curve at least 0.9, where 1 is the maximum)
Sequence of human Peroxisome Proliferator-activated Receptor delta (PPARd), PPARD (gene 5467) (Q03181 whole entry, looked up, the tested form may be a part): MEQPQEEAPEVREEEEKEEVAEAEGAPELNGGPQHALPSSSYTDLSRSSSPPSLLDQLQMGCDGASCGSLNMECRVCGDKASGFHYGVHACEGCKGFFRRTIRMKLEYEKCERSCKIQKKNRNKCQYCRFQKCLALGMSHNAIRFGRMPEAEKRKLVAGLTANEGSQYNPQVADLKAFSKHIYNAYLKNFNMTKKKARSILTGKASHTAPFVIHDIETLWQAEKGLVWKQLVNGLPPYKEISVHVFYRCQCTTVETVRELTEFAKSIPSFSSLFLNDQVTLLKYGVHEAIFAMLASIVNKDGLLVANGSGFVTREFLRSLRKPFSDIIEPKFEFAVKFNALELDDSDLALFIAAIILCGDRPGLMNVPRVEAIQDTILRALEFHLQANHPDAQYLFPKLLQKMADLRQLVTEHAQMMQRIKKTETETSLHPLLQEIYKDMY
In short: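 Read-out is induced reporter mRNA, quantified by RT-PCR with fluorescent labelling and capillary electrophoresis after 24 h dosing. Cells are HepG2 transiently carrying multiple GAL4-UAS reporter units driven by exogenous NR-GAL4 chimeras; DMSO serves as baseline.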

[10] = target: human Retinoic Acid Receptor beta (RARb), RARB (gene 5915) (UniProt P10826); test: ATG_RARb_TRANS: Attagene TRANS-FACTORIAL HepG2 Assay for human Retinoic Acid Receptor beta (AID 2283004; active means hit-call score of the fitted dose curve at least 0.9, where 1 is the maximum)
Sequence of human Retinoic Acid Receptor beta (RARb), RARB (gene 5915) (P10826 whole entry, looked up): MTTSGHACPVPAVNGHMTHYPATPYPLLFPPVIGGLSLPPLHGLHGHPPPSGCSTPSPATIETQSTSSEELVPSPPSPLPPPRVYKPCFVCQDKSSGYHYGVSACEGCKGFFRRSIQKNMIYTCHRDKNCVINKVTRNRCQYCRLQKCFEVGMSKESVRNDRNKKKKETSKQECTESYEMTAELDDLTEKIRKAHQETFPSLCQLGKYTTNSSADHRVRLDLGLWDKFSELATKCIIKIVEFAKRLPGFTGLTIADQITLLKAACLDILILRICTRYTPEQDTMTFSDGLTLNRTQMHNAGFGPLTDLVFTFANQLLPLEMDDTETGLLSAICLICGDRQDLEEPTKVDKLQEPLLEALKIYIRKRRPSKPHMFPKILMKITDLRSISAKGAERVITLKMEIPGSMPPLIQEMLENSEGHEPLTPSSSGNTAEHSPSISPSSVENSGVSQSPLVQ
In short: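 Transient transfection of HepG2 with multiple reporter units → chemical dosing, 24 h → total RNA isolation → RT with oligo(dT) → reporter-specific PCR, 6-FAM primer extension, HpaI digest → capillary electrophoresis. Positive direction vs DMSO control.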

[11] = target: Retinoic acid receptor alpha (Homo sapiens) (UniProt P10276); test: ATG_RARa_TRANS: Attagene TRANS-FACTORIAL HepG2 Assay for human Retinoic Acid Receptor alpha (RARa) (AID 2283005; active means hit-call score of the fitted dose curve at least 0.9, where 1 is the maximum;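 on AC50: potency for increased reporter signal meaning RARa activation over DMSO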)
Sequence of Retinoic acid receptor alpha (Homo sapiens) (P10276 whole entry, looked up, the tested form may be a part): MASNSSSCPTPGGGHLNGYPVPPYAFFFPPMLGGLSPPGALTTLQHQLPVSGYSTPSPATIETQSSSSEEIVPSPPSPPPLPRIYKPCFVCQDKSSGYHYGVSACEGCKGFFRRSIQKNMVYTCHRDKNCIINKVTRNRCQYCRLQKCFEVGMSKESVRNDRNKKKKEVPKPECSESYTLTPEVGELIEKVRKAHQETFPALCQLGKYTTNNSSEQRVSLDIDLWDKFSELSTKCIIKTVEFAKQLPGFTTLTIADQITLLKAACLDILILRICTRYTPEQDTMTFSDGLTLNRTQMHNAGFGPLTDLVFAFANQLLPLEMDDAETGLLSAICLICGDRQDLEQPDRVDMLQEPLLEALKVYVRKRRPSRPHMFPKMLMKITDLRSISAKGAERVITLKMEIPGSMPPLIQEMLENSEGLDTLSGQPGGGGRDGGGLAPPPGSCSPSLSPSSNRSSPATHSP
In short: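 Reporter transcripts, measured by RT-PCR with fluorescent labeling and capillary electrophoresis after 24 h dosing, reflect activity of an exogenous human RARa–GAL4 fusion in transiently transfected HepG2. Fitted for increase relative to DMSO.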

[12] = BSK_3C_Proliferation: Cell Proliferation Assessment in the BioMAP Diversity Plus: 3C Assay (AID 2283006); settings: primary human endothelial cells (HUVEC);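 on AC50: potency may reflect either rise or fall in cell number versus DMSO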
In short: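 Subconfluent HUVEC (3C system) cultured with chemical; relative cell number read at 48 h by sulforhodamine B total-protein staining (0.1% SRB after 10% TCA fixation, 560 nm). Bidirectional fit relative to DMSO.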

[13] = target: Peroxisome proliferator-activated receptor gamma (Homo sapiens) (UniProt P37231); test: ATG_PPARg_TRANS: Attagene TRANS-FACTORIAL HepG2 Assay for human Peroxisome Proliferator-activated Receptor-gamma (PPARg) (AID 2283007; active means hit-call score of the fitted dose curve at least 0.9, where 1 is the maximum)
Sequence of Peroxisome proliferator-activated receptor gamma (Homo sapiens) (P37231 whole entry, looked up, the tested form may be a part): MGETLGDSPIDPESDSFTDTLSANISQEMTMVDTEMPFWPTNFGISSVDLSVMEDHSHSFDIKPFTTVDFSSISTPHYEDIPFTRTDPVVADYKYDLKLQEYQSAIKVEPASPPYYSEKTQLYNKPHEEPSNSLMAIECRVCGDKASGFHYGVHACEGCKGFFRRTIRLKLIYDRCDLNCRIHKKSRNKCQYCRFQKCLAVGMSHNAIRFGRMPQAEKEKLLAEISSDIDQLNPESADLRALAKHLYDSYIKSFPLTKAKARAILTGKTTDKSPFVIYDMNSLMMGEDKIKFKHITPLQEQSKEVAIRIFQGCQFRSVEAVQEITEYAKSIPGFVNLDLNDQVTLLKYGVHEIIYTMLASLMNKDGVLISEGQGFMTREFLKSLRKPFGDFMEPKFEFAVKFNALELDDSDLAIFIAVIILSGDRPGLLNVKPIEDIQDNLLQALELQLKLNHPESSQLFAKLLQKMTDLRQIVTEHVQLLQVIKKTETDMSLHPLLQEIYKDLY
In short: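 Read-out: reporter mRNA induction, detected by fluorescence after RT-PCR and capillary electrophoresis. Transiently transfected human HepG2 liver cells carrying a chimeric NR-Gal4 construct were dosed for 24 h; activity was fitted upward relative to DMSO.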

[14] = target: Nuclear receptor subfamily 1 group I member 2 (Homo sapiens) (UniProt O75469); test: ATG_PXR_TRANS: Attagene TRANS-FACTORIAL HepG2 Assay for human Pregnane X Receptor (PXR) (AID 2283008; active means hit-call score of the fitted dose curve at least 0.9, where 1 is the maximum)
Sequence of Nuclear receptor subfamily 1 group I member 2 (Homo sapiens) (O75469 whole entry, looked up, the tested form may be a part): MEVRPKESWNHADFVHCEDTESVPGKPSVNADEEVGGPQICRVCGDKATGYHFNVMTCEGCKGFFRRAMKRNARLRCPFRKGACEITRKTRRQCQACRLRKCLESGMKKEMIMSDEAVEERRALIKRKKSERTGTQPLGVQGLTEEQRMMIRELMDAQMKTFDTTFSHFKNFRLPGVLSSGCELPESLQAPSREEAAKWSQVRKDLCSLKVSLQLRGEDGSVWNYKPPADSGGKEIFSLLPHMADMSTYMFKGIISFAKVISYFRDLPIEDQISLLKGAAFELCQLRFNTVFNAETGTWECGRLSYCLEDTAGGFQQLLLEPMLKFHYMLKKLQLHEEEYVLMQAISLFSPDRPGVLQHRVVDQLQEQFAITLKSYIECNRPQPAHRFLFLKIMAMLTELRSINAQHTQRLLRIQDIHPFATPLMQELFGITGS
In short: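 Measures mRNA induction of a GAL4-UAS-driven reporter in human HepG2 cells transiently expressing PXR fused to Gal4, following 24 h treatment. DMSO served as negative control and baseline.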

[15] = target: human Retinoic Acid Receptor gamma (RARg), RARG (gene 5916) (UniProt P13631); test: ATG_RARg_TRANS: Attagene TRANS-FACTORIAL HepG2 Assay for human Retinoic Acid Receptor gamma (RARg) (AID 2283009; active means hit-call score of the fitted dose curve at least 0.9, where 1 is the maximum;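 on AC50: AC50 is for reporter induction above DMSO meaning RARg activation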)
Sequence of human Retinoic Acid Receptor gamma (RARg), RARG (gene 5916) (P13631 whole entry, looked up, the tested form may be a part): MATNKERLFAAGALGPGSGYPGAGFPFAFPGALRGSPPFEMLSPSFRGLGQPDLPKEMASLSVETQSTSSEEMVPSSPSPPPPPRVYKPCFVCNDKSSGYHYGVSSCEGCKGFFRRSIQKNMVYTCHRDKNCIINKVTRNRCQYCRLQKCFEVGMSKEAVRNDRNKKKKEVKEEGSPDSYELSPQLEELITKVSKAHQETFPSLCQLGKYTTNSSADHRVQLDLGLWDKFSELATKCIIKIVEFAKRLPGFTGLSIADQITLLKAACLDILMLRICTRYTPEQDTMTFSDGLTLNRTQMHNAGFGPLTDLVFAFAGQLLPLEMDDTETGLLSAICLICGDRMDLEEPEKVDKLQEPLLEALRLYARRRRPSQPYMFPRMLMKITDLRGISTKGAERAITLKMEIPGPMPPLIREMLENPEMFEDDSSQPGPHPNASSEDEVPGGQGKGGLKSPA
In short: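 HepG2 transiently transfected with GAL4-UAS reporter units and chimeric NR-Gal4 constructs; 24 h compound exposure. Reporter mRNA quantified by RT-PCR, FAM labeling, HpaI digestion and capillary electrophoresis; gain-of-signal versus DMSO.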

[16] = target: human RAR-related Orphan Receptor beta (RORb), RORB (gene 6096) (UniProt Q92753); test: ATG_RORb_TRANS: Attagene TRANS-FACTORIAL HepG2 Assay for human RAR-related Orphan Receptor beta (RORb) (AID 2283010; active means hit-call score of the fitted dose curve at least 0.9, where 1 is the maximum)
In short: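 HepG2 cells transiently transfected with GAL4-UAS reporter units expressing chimeric NR-Gal4 protein; reporter mRNA measured 24 h after dosing by RT-PCR, 6-FAM labelling and capillary electrophoresis. Gain-of-signal fitted relative to DMSO baseline.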

[17] = target: Retinoic acid receptor RXR-alpha (Homo sapiens) (UniProt P19793); test: ATG_RXRa_TRANS: Attagene TRANS-FACTORIAL HepG2 Assay for human Retinoid X Receptor alpha (RXRa) (AID 2283012; active means hit-call score of the fitted dose curve at least 0.9, where 1 is the maximum)
Sequence of Retinoic acid receptor RXR-alpha (Homo sapiens) (P19793 whole entry, looked up, the tested form may be a part): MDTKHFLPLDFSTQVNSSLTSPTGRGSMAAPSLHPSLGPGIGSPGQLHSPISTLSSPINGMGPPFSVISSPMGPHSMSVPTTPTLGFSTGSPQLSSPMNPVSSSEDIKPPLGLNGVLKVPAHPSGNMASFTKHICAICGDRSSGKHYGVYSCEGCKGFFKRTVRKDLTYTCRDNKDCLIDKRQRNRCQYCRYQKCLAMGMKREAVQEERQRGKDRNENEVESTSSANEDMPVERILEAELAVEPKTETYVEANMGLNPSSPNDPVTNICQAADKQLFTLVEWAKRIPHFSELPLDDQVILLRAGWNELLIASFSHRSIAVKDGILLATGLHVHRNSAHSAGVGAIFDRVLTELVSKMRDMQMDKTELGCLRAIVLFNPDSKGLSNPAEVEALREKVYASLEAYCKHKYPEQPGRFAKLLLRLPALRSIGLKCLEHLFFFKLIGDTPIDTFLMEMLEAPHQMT
In short: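 HepG2 cells transiently transfected with GAL4-UAS reporter units and chimeric RXRa-Gal4 protein, treated 24 h. Reporter mRNA measured by RT-PCR, fluorescent labelling, HpaI digestion and capillary electrophoresis. Induction fitted against DMSO.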

[18] = BSK_3C_VCAM1: BioMAP Diversity Plus: 3C Assay for Vascular cell adhesion molecule 1 (VCAM1) Biomarker Activity (AID 2282999); settings: BioMAP 3C HUVEC, VCAM1 ELISA, cytokine-stimulated; actives raise or lower the signal
In short: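 Endothelial cells from human umbilical vein are treated with test chemical. At 24 h, VCAM-1 is measured by ELISA, and responses in either direction are fitted relative to DMSO.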

[19] = target: human Peroxisome Proliferator-activated Receptor alpha (PPARa), PPARA (gene 5465) (UniProt Q07869); test: ATG_PPARa_TRANS: Attagene TRANS-FACTORIAL HepG2 Assay for human Peroxisome Proliferator-activated Receptor alpha (PPARa) (AID 2283001; active means hit-call score of the fitted dose curve at least 0.9, where 1 is the maximum)
Sequence of human Peroxisome Proliferator-activated Receptor alpha (PPARa), PPARA (gene 5465) (Q07869 whole entry, looked up, the tested form may be a part): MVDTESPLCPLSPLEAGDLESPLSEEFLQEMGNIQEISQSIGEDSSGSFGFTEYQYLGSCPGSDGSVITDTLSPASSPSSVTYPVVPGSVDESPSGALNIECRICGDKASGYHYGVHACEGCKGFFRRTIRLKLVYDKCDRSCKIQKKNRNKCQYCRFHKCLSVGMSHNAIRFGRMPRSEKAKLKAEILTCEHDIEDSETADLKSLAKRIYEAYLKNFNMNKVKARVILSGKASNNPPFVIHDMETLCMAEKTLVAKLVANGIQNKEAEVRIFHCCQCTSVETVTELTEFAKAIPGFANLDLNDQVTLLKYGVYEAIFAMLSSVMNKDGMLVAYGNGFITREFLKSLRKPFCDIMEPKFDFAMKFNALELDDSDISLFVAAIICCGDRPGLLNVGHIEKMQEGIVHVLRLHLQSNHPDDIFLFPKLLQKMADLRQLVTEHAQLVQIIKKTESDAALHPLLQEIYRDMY
In short: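 Read-out is fluorescence of reporter cDNA fragments resolved by capillary electrophoresis after RT-PCR. Human HepG2 liver cells carried transfected PPARa-Gal4 chimera and GAL4-UAS reporter units, treated 24 h; activity scored as increase over DMSO.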

[20] = read-out: Intercellular Adhesion Molecule 1 (ICAM1), ICAM1 (gene 3383); test: BSK_3C_ICAM1: BioMAP Diversity Plus: 3C Assay for Intercellular Adhesion Molecule 1 (ICAM1) Biomarker Activity (AID 2283003); settings: primary human endothelial cells (HUVEC); actives raise or lower the signal
In short: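 HUVEC primary cells stimulated under 3C conditions; ICAM1 measured by ELISA 24 h after compound dosing. Curves fitted bidirectionally against the DMSO baseline. Overt cytotoxicity checked by SRB staining of parallel cultures.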

Measured: AC50

ClC1=C(Cl)[C@]2(Cl)[C@@H]3[C@@H]4C[C@@H]([C@H]5O[C@@H]45)[C@@H]3[C@@]1(Cl)C2(Cl)Cl
active: [3] 112 µM | [11] 0.855 µM | [12] 14.5 µM | [14] 2.84 µM | [15] 2.12 µM
not listed: [18] | [19] | [20]
inactive: all other assays above

Cc1cc2c3c(c1)C(c1ccccc1)=N[C@@H](NC(=O)c1ccncc1)C(=O)N3CC2
active: [3] 96.6 µM | [4] 74 µM | [13] 1.71 µM | [14] 2.54 µM
not listed: [2] | [11]
inactive: all other assays above

Cc1ccccc1CO[C@@H]1C[C@@]2(C(C)C)CC[C@]1(C)O2
active: [3] 2.86 µM | [13] 32.3 µM | [14] 5.24 µM
not listed: [5] | [16] | [19] | [20]
inactive: all other assays above

CCOP(=S)(OCC)SCSC(C)(C)C
active: [3] 67 µM | [12] 29.3 µM | [14] 3.49 µM and 2.9 µM
inactive: [1] | [3] | [4] | [5] | [6] | [7] | [8] | [9] | [20] | [13] | [17]

CC1=C2C[C@H]3[C@@H](CC=C4C[C@@H](O)CC[C@@]43C)[C@@H]2CC[C@]12O[C@@H]1C[C@H](C)CN[C@H]1[C@H]2C
not listed: [2] | [10] | [13] | [14] | [16] | [17] | [18] | [19]
inactive: all other assays above

CCCN(CCC)N=O
inactive: [1] | [2] | [3] | [4] | [5] | [6] | [7] | [8] | [12] | [15]

Cc1cc(-c2ccc(N)c(C)c2)ccc1N
active: [5] 100 µM | [13] 100 µM
inactive: [1] | [3] | [4] | [5] | [6] | [7] | [18] | [8] | [19] | [20] | [10] | [11] | [12] | [13] | [14] | [15] | [17]

Oc1ccc(Cl)cc1Cl
inactive: [1] | [4] | [5] | [6] | [7] | [8] | [19] | [12] | [13]
active: [3] 36.3 µM
